HSV augment: enhancers of HSV replication in host cells, fold increase, host cell viability. AID 1956, 2009. HSV replication augmentation in cells. 220,000 compounds, 0.005% hits. maximum fold increase; in the data active means maximum fold increase above about 1.5; tested in PC3 cells
A1 inh: caspase 3/7 activation in MEF A1-2A-BIM cells, primary screen, A1 inhibitor project, cell-based, luminescence, HTS | Caspase-Glo 3/7 luminescence, 3 h; percent of clofoctol response, vehicle zero | caspase activation, % (concentration not given with the values) | 330,000 compounds, 0.066% hits | AID 2462, 2010;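 active means over half of replicate activation scores above 10%, or exactly half above 10 with the replicate mean above 10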
GC-B act: human GC-B receptor activators, primary screen, HEK293 GC-B cells, cGMP TR-FRET, EC30 CNP | Atrial natriuretic peptide receptor 2 (Homo sapiens), P20594 | 0% at EC30 CNP, 100% saturating CNP | 370,000 compounds, 0.11% hits | activation, % at 10 µM;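 active means activation at 10 µM reaching about 35% in either raw or pattern-adjusted values, limit read from the data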
Efflux pump inh: inhibitors of Candida efflux pumps in yeast, primary screen, S. cerevisiae, Nile Red, multiplex. S. cerevisiae Candida pump triplex. inhibition, % at 10 µM. 330,000 compounds, 0.44% hits;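 active means plate passing quality check with inhibition over a set limit, or well fluorescence over plate mean plus 4 SD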;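 further: Nile Red retained in pooled yeast measured as flow cytometry median fluorescence; 0% = buffer negative control and 100% = Enniatin B positive control; higher means more Nile Red kept so more efflux inhibition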
TAG inh: inhibitors of triacylglycerol accumulation, primary screen, cell-based, uHTS, fluorescence, H9c2 | H9c2 cells, Nile Red lipid (TAG) fluorescence; cells loaded with 200 µM oleic acid | inhibition, % at 12.5 µM | 230,000 compounds, 0.66% hits | AID 651582, 2012;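 active means pattern-corrected inhibition of lipid staining of at least 50% with the nuclear-stain viability signal not falling by more than 50%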;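 further: 0% = DMSO wells and 100% = triacsin C control wells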
NPR1 activator: GC-A stimulated cGMP production enhancers – HEK293 GC-A cells, cGMP TR-FRET, EC30 ANP, primary screen. 0% at EC30 ANP, 100% saturating ANP. activation, % at 10 µM. 370,000 compounds, 0.14% hits. AID 1671463, 2021; in the data active means activation above about 40%
* marks the source's active call; other numbers are inactive results; i = inactive; / = not tested or not shown. The list is not random: actives were taken first. Their share in the collection is about 1%.

SMILES	HSV augment	A1 inh	GC-B act	Efflux pump inh	TAG inh	NPR1 activator
c1cncc(-c2nc(NCc3ccc4c(c3)OCO4)c3ccccc3n2)c1	i	-0.8	59.1*	0.4	-26.9	52.5*
COc1ccc(OC)c(S(=O)(=O)Nc2cccc(O)c2)c1	/	-0.1	-1.0	-0.1	6.9	-0.4
Cc1cc(N(CCO)CCO)ccc1N=Nc1cc(F)ccc1F	i	1.0	-2.7	-0.3	72.7*	22.3
CC(C)[C@@H]1NC(=O)[C@H]2C[C@@]3(C)c4ccccc4N[C@H]3N2C1=O	/	/	-3.6	/	/	3.0
COc1cc(NC(=O)C2CCCN(S(=O)(=O)c3ccc(Cl)s3)C2)cc(OC)c1 (centres undefined)	/	/	-7.9	/	/	-7.6
O=C1C(SCCO)=C(SCCO)C(=O)c2ccccc21	/	-2.8	-6.7	0.0	33.8	50.5*
O=C(Nc1ccc2oc(-c3cccnc3)nc2c1)c1ccc([N+](=O)[O-])o1	i	/	-8.1	/	74.7*	2.9
COC(=O)[C@@]12CCCCC3=C1N(CCC3)C(=O)[C@H]2CC(=O)NCC1CCCCC1	/	/	5.1	/	/	1.3
O=C(Cc1ccccc1)Nc1ccc(NC(=O)c2ccc(Br)cc2)cc1	/	0.6	-0.9	0.1	9.2	1.1
COc1ccc(OC)c(C2C(C(C)=O)=C(O)C(=O)N2Cc2cccnc2)c1 (centres undefined)	i	5.2*	1.2	0.0	/	0.0
CC(c1c[nH]c2ccccc12)c1c[nH]c2ccc(Br)cc12 (centres undefined)	/	/	-9.4	/	/	-6.6
OC1CCCN(Cc2ccc3ccc4cccc5ccc2c3c45)C1 (centres undefined)	i	0.4	-9.6	-0.1	/	-6.1
COc1cccc(-c2cc(C(F)(F)F)n3ncc(C(=O)NCC4CCCO4)c3n2)c1 (centres undefined)	i	0.5	45.7*	0.2	-4.4	35.2
CCOC(=O)Oc1c(OC)cc(C(=O)O[C@@H]2C[C@@H]3CN4CCc5c([nH]c6cc(OC)ccc56)[C@H]4C[C@@H]3[C@H](C(=O)OC)[C@H]2OC)cc1OC	/	-0.8	0.7	0.2	60.2*	-0.1
COc1ccccc1C=NN=C(NN=Cc1ccccc1OC)NN=Cc1ccccc1OC	/	/	2.1	/	56.5*	-11.3
O=C(CSc1nnc(-c2ccccc2)n1-c1ccccc1)Nc1ccc(Oc2ccccc2)cc1	/	/	5.4	/	/	4.9
O=C1C=CC(=O)N1CCCCCCN1C(=O)C=CC1=O	i	-4.0	36.5*	0.1	/	29.1
CCOC(=O)c1cn(-c2nc(-c3ccc(Cl)c(Cl)c3)cs2)c2c(F)c(N3CCOCC3)c(F)cc2c1=O	/	1.9	7.2	1.6*	46.7	-1.7
CCOC(=O)C1=C(N)Oc2cc(O)ccc2C1c1ccc(Br)cc1 (centres undefined)	/	0.6	9.2	-0.2	/	53.4*
COc1cc2c(cc1NC(=O)CN1C(=O)NC3(CCc4ccccc43)C1=O)oc1ccccc12 (centres undefined)	i	0.3	-4.6	0.1	54.8*	7.2
C=C(C)Cn1c(SCC(=O)NN=Cc2c(O)ccc3ccccc23)nnc1-c1ccc(Br)cc1	/	/	-9.2	/	/	-2.4
COC(=O)[C@]12C[C@H](CC(=O)N3CCN(C(=O)C4CC4)CC3)C(=O)N(CCc3ccc(OC)c(OC)c3)C1=C[C@H](C(C)C)O[C@@H]2C1CC1	/	/	0.1	/	/	5.0
CN(CCOC(=O)CSc1ccccc1)C1CN(Cc2cn(Cc3ccccc3F)nn2)S(=O)(=O)C1 (centres undefined)	/	/	0.8	/	/	2.0
CCOC(=O)N1CCN(C(=O)C[C@@H]2C(=O)N(Cc3ccc(OC)cc3)C3=CCN(C(=O)OC(C)(C)C)C[C@]32C(=O)OCC)CC1	/	/	-9.6	/	/	0.0
NC(Cc1cnc[nH]1)c1csc(Nc2ccc(C(F)(F)F)cn2)n1 (centres undefined)	/	/	0.9	/	23.1	2.3
SMILES	HSV augment	A1 inh	GC-B act	Efflux pump inh	TAG inh	NPR1 activator
O=C(Nc1ccc(F)cc1)OCc1cn(Cc2ccc(F)cc2)nn1	/	/	1.0	/	/	4.1
O=C(Nc1cc(Cl)ccc1F)C1CCCN(c2nnc(-n3cccc3)s2)C1 (centres undefined)	/	/	-1.0	/	/	1.9
CC1(C)Cc2c(c(N3CCOCC3)nc3sc4c(NCCN5CCOCC5)nnnc4c23)CS1	i	0.0	42.2*	0.2	21.1	44.4*
Cc1cc(C)cc(OCC(=O)N/N=C\c2cn(C)nc2C)c1	i	-0.5	-5.4	-0.1	/	-5.7
COCC(=O)N[C@H]1C[C@@H]2O[C@@H](CO)CC[C@@H]2O[C@@H]1CCc1ccc(-c2ccccc2)cc1	/	/	0.7	/	/	4.6
CCOC(=O)Cc1cc(=O)n2[nH]c(C)c(-c3ccc(Cl)cc3)c2n1	i	0.4	45.4*	0.0	/	44.1*
N#Cc1c(C#N)c(SSc2c(C#N)c(C#N)c(N)n2-c2ccccc2)n(-c2ccccc2)c1N	/	/	55.3*	/	0.4	-8.3
CC1(C)NC(=O)N(CC(=O)Nc2nc(-c3ccc(F)cc3)cs2)C1=O	/	-2.6	6.5	0.3	/	47.8*
O=C1OCCC1Sc1nnc(-c2ccccc2)o1 (centres undefined)	i	-0.4	-7.3	0.1	-7.9	34.5
COc1cc(/C=N/NC(=S)NC(C)C)ccc1OCC(=O)Nc1c(C)cc(C)cc1C	i	-0.2	43.9*	-0.1	/	34.1
CC1(C)c2cc(O)ccc2OC1N1CCOCC1 (centres undefined)	/	9.5*	3.8	-0.3	/	3.7
CC(C)CC(=O)N1CCC(C(=O)NCC2COc3ccccc3O2)CC1 (centres undefined)	/	/	1.1	/	/	4.7
c1ccc(CNc2nc(-c3cccnc3)nc3ccccc23)cc1	/	0.7	34.4	0.1	/	33.1
Cc1ccc(NC2=NC(c3ccccc3)n3c(nc(C)cc3=O)N2)c(C)c1 (centres undefined)	i	0.0	38.5*	-0.1	/	28.8
CCOC(=O)Cc1cc(=O)n2[nH]c(C)c(-c3ccc(OC)cc3)c2n1	i	0.4	50.8*	0.0	-14.6	49.4*
c1ccc(-c2cc3c(N4CCN(c5ncccn5)CC4)ncnc3s2)cc1	i	0.4	5.4	-0.1	3.5	51.7*
O=[N+]([O-])c1cc(S(=O)(=O)N2CCCCCC2)ccc1F	i	0.1	47.8*	0.0	11.6	8.0
COc1ccc(CN2CC(=O)N(c3cccc(Cl)c3)C2=S)cc1OC	/	-0.4	2.5	0.3	/	43.8*
O=[N+]([O-])c1ccc(O)c(/C=N/n2cnnc2)c1	i	1.2	4.9	0.0	/	-3.1
COc1ccc(CCNC(=O)CCOc2ccc(C)cc2)cc1OC	/	6.1*	2.9	-0.2	22.8	5.2
Cn1cnc([N+](=O)[O-])c1S(=O)(=O)Oc1cccc2ccccc12	/	/	-0.3	/	109.9	-1.5
CCN(CC)c1ccc(-c2nn3c(-c4ccc(C(C)(C)C)cc4)nnc3s2)cc1	/	/	-1.9	/	/	1.3
CC(C)(C)c1ccc(C#C[C@@H]2C=C[C@H](O)[C@@H](COC(=O)Nc3ccccc3)O2)cc1	/	/	2.8	/	/	-2.6
COc1ccc([C@H]2C[C@H](n3cc(-c4ccc(F)cc4)nn3)[C@@H](O)CN2Cc2cccs2)cc1	/	/	-6.8	/	-8.1	2.4

From PubChem
